Experimental findings from PubChem BioAssay (NCI) are described below.

Test systems include SK-MEL-2 melanoma; EKVX NSCLC; SN12C renal; UO-31 renal; TK-10 renal; ACHN renal; CAKI-1 renal; MOLT-4 leukemia; SR leukemia; OVCAR-8 ovarian; OVCAR-5 ovarian; OVCAR-4 ovarian; SK-OV-3 ovarian; IGROV1 ovarian; OVCAR-3 ovarian; HS 578T breast; NCI/ADR-RES ovarian.
Assay in all cases: NCI-60 one-dose screen, 48 h (100 = growth as untreated, 0 = no growth, -100 = all killed)
What all share (settings): 10 µM

About 83,000 compounds went through this panel and 20% of them were active in at least one assay; those are over-represented in the sample as a whole.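 How to read the values: 0–100, growth inhibition (40 = 60% inhibited); 0, no net growth; -100 to 0, cell death (-40 = 40% of starting cells died; -100 = all dead).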 A number with no mark means an inactive call. Activity calls are given as the source filed them. Rule for the calls: active = growth percent below 10; inactive = the rest.

For `CCn1c2ccc(O)cc2c2c(C)c3c[n+](C)ccc3c(C)c21`, the growth in the test with SK-MEL-2 melanoma was 40.9%; in the test with EKVX NSCLC, 73.7%; with SN12C renal it was -32.6% (active); in the test on UO-31 renal it was 64.2%; in the test with TK-10 renal, 45.6%; with ACHN renal, 60.6%. For the same molecule, the growth in the test on CAKI-1 renal is 85.2%; in the test on MOLT-4 leukemia it was 17.8%; in the test with SR leukemia, 21.2%; in the test on OVCAR-8 ovarian, 32.4%; in the test with OVCAR-5 ovarian it was 88.7%; in the test on OVCAR-4 ovarian, 52%. The growth in the test on SK-OV-3 ovarian is 71.2%; in the test on IGROV1 ovarian, 53.8%; in the test on OVCAR-3 ovarian, 37.8%; in the test with HS 578T breast it was -0.0943% (active); in the test with NCI/ADR-RES ovarian, 81%.

As to `O=S(=O)(NCCCNc1nccc(-c2cn(-c3ccccc3)nc2-c2ccc(Cl)c(O)c2)n1)c1ccccc1`, the growth with SK-MEL-2 melanoma is 65.5%; in the test on EKVX NSCLC, 55.2%; in the test on SN12C renal, 67.2%; with UO-31 renal it was 45.9%; in the test with TK-10 renal, 76.9%; in the test on ACHN renal, 66.1%. The growth with CAKI-1 renal was 90.4%; in the test on MOLT-4 leukemia it was 43.1%; in the test with SR leukemia, 42%; in the test on OVCAR-8 ovarian it was 59.5%; with OVCAR-5 ovarian it was 118%; with OVCAR-4 ovarian, 71.1%. Further, the growth in the test on SK-OV-3 ovarian was 83.8%; with IGROV1 ovarian, 73.5%; in the test on OVCAR-3 ovarian, 66.8%; with HS 578T breast, 67.3%; with NCI/ADR-RES ovarian, 33.3%.

Turning to `Nc1ccccc1NC(=O)c1ccc(CCCC(=O)Nc2ccc(C3CC3N)cc2)cc1` (stereo unspecified), the growth with SK-MEL-2 melanoma was -4.46% (active); with EKVX NSCLC it was 53.5%; with SN12C renal, 43.8%; in the test with UO-31 renal it was 62.8%; in the test with TK-10 renal, 8.6% (active); in the test on ACHN renal, 52%. Moreover, the growth is 96.2% with CAKI-1 renal; 22.6% in the test on MOLT-4 leukemia; 31.5% in the test on SR leukemia; 17.3% with OVCAR-8 ovarian; 33.1% in the test with OVCAR-5 ovarian; 49.7% in the test on OVCAR-4 ovarian. In addition, the growth was 32.4% in the test with SK-OV-3 ovarian; 44.3% in the test with IGROV1 ovarian; 25.4% in the test with OVCAR-3 ovarian; 36.7% in the test on HS 578T breast; 98.6% with NCI/ADR-RES ovarian.

Consider `Cc1c2c[n+](C(C)C)ccc2c(C)c2c1[nH]c1ccccc12`, for which the growth with SK-MEL-2 melanoma is 12.3%; in the test with EKVX NSCLC, 29.4%; in the test on SN12C renal, -11.8% (active); with UO-31 renal it was 72.1%; in the test with TK-10 renal it was 54%; in the test with ACHN renal, 85.7%. Moreover, the growth is 96% in the test with CAKI-1 renal; 14.8% with MOLT-4 leukemia; 20.8% in the test on SR leukemia; 15.9% with OVCAR-8 ovarian; 55.7% with OVCAR-5 ovarian; 13.8% in the test on OVCAR-4 ovarian. The growth in the test with SK-OV-3 ovarian is -1.05% (active); in the test with IGROV1 ovarian, 41.2%; with OVCAR-3 ovarian, 9.41% (active); with HS 578T breast, 22.8%; with NCI/ADR-RES ovarian it was 97.9%.

Turning to `O=C1NC(=O)c2c(CCCSc3nc4ccccc4c(=O)n3CCc3ccccc3)cccc21`, the growth with SK-MEL-2 melanoma is 105%; with EKVX NSCLC, 16.3%; with SN12C renal it was 91.7%; with UO-31 renal it was 70.6%; in the test on TK-10 renal it was 124%; in the test with ACHN renal, 69.9%. Further, the growth in the test on CAKI-1 renal is 18.5%; with MOLT-4 leukemia, 81.3%; in the test on SR leukemia it was 66.6%; in the test with OVCAR-8 ovarian, 83.7%; in the test on OVCAR-5 ovarian it was 102%; with OVCAR-4 ovarian it was 60.7%. Besides, the growth in the test with SK-OV-3 ovarian was 86.2%; in the test on IGROV1 ovarian, 97.4%; in the test on OVCAR-3 ovarian, 115%; in the test with HS 578T breast, 74.1%; with NCI/ADR-RES ovarian, 79.8%.

`CCCCCCCCCCCCCCCCCC[n+]1ccc2c(C)c3c(c(C)c2c1)c1cc(O)ccc1n3CC`: the growth was -33.1% (active) in the test on SK-MEL-2 melanoma; 19.5% with EKVX NSCLC; 1.79% (active) in the test with SN12C renal; 39.8% in the test on UO-31 renal; 17.8% in the test with TK-10 renal; 25.7% with ACHN renal. Besides, the growth in the test on CAKI-1 renal is 71.1%; in the test with MOLT-4 leukemia, 19%; in the test with SR leukemia, 12.2%; in the test on OVCAR-8 ovarian it was 7.3% (active); with OVCAR-5 ovarian, 42.5%; in the test with OVCAR-4 ovarian, 18.2%. For the same molecule, the growth in the test with SK-OV-3 ovarian was 22.2%; in the test on IGROV1 ovarian, 6.43% (active); in the test on OVCAR-3 ovarian it was 4.31% (active); with HS 578T breast it was 9.04% (active); in the test on NCI/ADR-RES ovarian, 72.3%.

As to `CN1CCc2c(sc3nc4n(-c5ccc(Cl)cc5)c(=O)[nH]n4c(=O)c23)C1`, the growth with SK-MEL-2 melanoma is 96.5%; in the test on EKVX NSCLC, 101%; in the test with SN12C renal, 107%; with UO-31 renal it was 89.7%; in the test on TK-10 renal, 88.3%; in the test on ACHN renal, 106%. For the same molecule, the growth in the test on CAKI-1 renal was 93.1%; in the test on MOLT-4 leukemia it was 99.1%; in the test on SR leukemia, 97.6%; with OVCAR-8 ovarian, 93%; with OVCAR-5 ovarian it was 115%; with OVCAR-4 ovarian, 109%. In addition, the growth with SK-OV-3 ovarian is 96.8%; in the test with OVCAR-3 ovarian it was 106%; with HS 578T breast, 121%; in the test with NCI/ADR-RES ovarian, 99%.

As for `COc1ccc([C@H]2[C@H](C(=O)Nc3cccnc3)c3ccccc3C(=O)N2c2ccccc2)cc1`, the growth in the test on SK-MEL-2 melanoma was 86.2%; in the test on EKVX NSCLC, 94.5%; with SN12C renal, 99.4%; in the test on UO-31 renal it was 99.5%; in the test on TK-10 renal it was 93%; with ACHN renal, 90.3%. In addition, the growth in the test on CAKI-1 renal was 93.7%; in the test with MOLT-4 leukemia, 77.5%; with SR leukemia, 46.3%; in the test with OVCAR-8 ovarian it was 96.1%; with OVCAR-5 ovarian it was 114%; in the test with OVCAR-4 ovarian, 98.2%. The growth in the test with SK-OV-3 ovarian was 96.4%; in the test on OVCAR-3 ovarian, 100%; in the test with HS 578T breast, 71%; in the test on NCI/ADR-RES ovarian it was 97%.

`COc1ccc(C(=O)CSc2nc(-c3cc(OC)ccc3OC)cc(-c3ccc(OC)cc3)c2C#N)cc1`: the growth in the test with SK-MEL-2 melanoma was 103%; in the test on EKVX NSCLC it was 89.1%; in the test with SN12C renal it was 97.6%; in the test on UO-31 renal, 86.4%; in the test on TK-10 renal, 103%; with ACHN renal it was 97.4%. Moreover, the growth was 96.3% with CAKI-1 renal; 96.9% in the test on MOLT-4 leukemia; 90.1% with SR leukemia; 105% in the test with OVCAR-8 ovarian; 85.8% with OVCAR-5 ovarian; 98.1% in the test with OVCAR-4 ovarian. Moreover, the growth is 87.1% in the test on SK-OV-3 ovarian; 102% with IGROV1 ovarian; 97% with OVCAR-3 ovarian; 103% in the test with HS 578T breast; 45.1% in the test with NCI/ADR-RES ovarian.

Consider `COc1ccc2nc(Cl)c(Cn3nnc(Cc4ccccc4)n3)cc2c1`, for which the growth in the test on SK-MEL-2 melanoma is 49.6%; in the test on EKVX NSCLC, 24.5%; in the test on SN12C renal, 57.3%; in the test with UO-31 renal it was 14.7%; in the test on TK-10 renal, 34.9%; with ACHN renal, 41.5%. Moreover, the growth with CAKI-1 renal was 43.9%; with MOLT-4 leukemia, 10.3%; with SR leukemia it was 22.9%; in the test on OVCAR-8 ovarian, 40.5%; in the test on OVCAR-5 ovarian, 82.8%; with OVCAR-4 ovarian it was 19.7%. Also, the growth in the test with SK-OV-3 ovarian is 49.4%; in the test on IGROV1 ovarian it was 43.2%; with OVCAR-3 ovarian it was 49.8%; in the test on HS 578T breast, 68.9%; in the test with NCI/ADR-RES ovarian, 20.1%.

As for `Cc1ccc(-n2c(C)nn3c(=O)c4c5c(sc4nc23)CN(C)CC5)cc1`, the growth with SK-MEL-2 melanoma was 95%; in the test on EKVX NSCLC it was 95%; in the test on SN12C renal it was 97.6%; in the test with UO-31 renal, 83.2%; in the test with TK-10 renal it was 82.4%; in the test with ACHN renal it was 101%. The growth in the test on CAKI-1 renal is 88.5%; with MOLT-4 leukemia, 97.9%; in the test with SR leukemia, 104%; in the test on OVCAR-8 ovarian, 103%; with OVCAR-5 ovarian, 98.8%; in the test with OVCAR-4 ovarian, 102%. The growth was 95.1% in the test on SK-OV-3 ovarian, 96.7% in the test on OVCAR-3 ovarian, 107% in the test with HS 578T breast and 101% in the test with NCI/ADR-RES ovarian.

For `O=C1c2ccccc2-c2c1c1cccnc1c(=O)n2C[C@H](O)CO`, the growth is 101% in the test with SK-MEL-2 melanoma; 79.3% in the test with EKVX NSCLC; 35.6% with SN12C renal; 49.9% with UO-31 renal; 84.7% in the test on TK-10 renal; 27.6% in the test on ACHN renal. The growth in the test on CAKI-1 renal was 65.5%; with MOLT-4 leukemia, 9.69% (active); with SR leukemia, 11.6%; in the test on OVCAR-8 ovarian, 58.7%; in the test on OVCAR-5 ovarian, 104%; in the test with OVCAR-4 ovarian, 92.5%. Moreover, the growth was 60.3% in the test with SK-OV-3 ovarian; 50.4% in the test on IGROV1 ovarian; 79.6% in the test on OVCAR-3 ovarian; 85.1% with HS 578T breast; 88.1% in the test with NCI/ADR-RES ovarian.
